Laboratory results reported in PubChem BioAssay (NCATS).
Records with an inconclusive call do not appear. Where a call stands in place of a potency, no number is given. Activity calls are given as the source filed them. Unless noted, calls follow the shape of the dose curve; as a rule, active = well fitted curve in the direction sought with a large enough effect; inconclusive = small, poorly fitted or top-dose-only effect, or another doubt; inactive = no such curve, though single readings can be large; an effect the other way counts as inactive or inconclusive.

What was measured:
[1] = molecular target: Calcium and integrin-binding protein 1 (Homo sapiens) (UniProt Q99828); assay: Primary qHTS for Identification of Calcium Integrin Binding Protein 1 (CIB1) Competitor (AID 1508620);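 also: GST tagged CIB1 binding a fluorescein labelled alphaIIb integrin peptide tracer; top concentration of the series differs between compounds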
Sequence of Calcium and integrin-binding protein 1 (Homo sapiens) (Q99828 whole entry, looked up): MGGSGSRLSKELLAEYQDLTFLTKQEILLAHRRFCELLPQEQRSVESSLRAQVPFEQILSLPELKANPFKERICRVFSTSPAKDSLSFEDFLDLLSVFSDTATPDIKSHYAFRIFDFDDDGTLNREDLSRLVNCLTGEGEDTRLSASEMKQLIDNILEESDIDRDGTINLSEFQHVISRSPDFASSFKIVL
Summary of the method: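 Fluorescence polarization competition: CIB1-GST (1 uM final) preincubated with compound 15 min at room temperature, then FITC-labeled alphaIIb peptide (100 nM final) added for another 15 min. Polarization read at Ex 480/Em 540.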

[2] = molecular target: Calcium and integrin-binding protein 1 (Homo sapiens) (UniProt Q99828); assay: Confirmatory qHTS for Identification of Calcium Integrin Binding Protein 1 (CIB1) Competitor (AID 1508617); details: CIB1 binding competition assay, biochemical qHTS; also: potency is read from the fitted curve at half-maximal effect; nearly all actives have a fitted effect of over 65% in size
Summary of the method: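 FP competition: CIB1-GST (1 uM final) in 5 mM HEPES pH 7.4, 125 mM NaCl, 5 mM CaCl2, 0.01% Tween20 preincubated 15 min RT with compounds (up to 114 uM), then FITC-alphaIIb peptide (100 nM), 15 min RT; Ex 480/Em 540.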

[3] = Primary qHTS for inhibitors of nuclear receptor binding SET domain protein 2 (NSD2) in an isogenic RCH-ACV NSD2 p.E1099K mutant (9B) (AID 1645876); also: nearly all actives have a fitted effect of over 70% in size
[4] = Primary qHTS for inhibitors of nuclear receptor binding SET domain protein 2 (NSD2) in an RCH-ACV wild type WT cells (2C) (AID 1645877); also: nearly all actives have a fitted effect of over 70% in size; also: potency is read from the fitted curve at half-maximal effect
[5] = qHTS to identify inhibitors of the type 1 interferon - major histocompatibility complex class I in skeletal muscle: primary screen against the NCATS Mechanism Interrogation Plate v5.0 (MIPE) Libary (AID 1347411); also: nearly all actives have a fitted effect of over 65% in size
Summary of the method: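 Cells were genome-edited human myoblasts carrying a HiBit tag on endogenous HLA-B. They were treated with IFN-beta (4.0 ng/ml) and titrated compounds (top 46 uM) for 24 hrs before lytic HiBiT detection.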

[6] = molecular target: Cytochrome P450 2C9 (Homo sapiens) (UniProt P11712); assay: Cytochrome P450 family 2 subfamily C member 9 (CYP2C9) small molecule antagonists: luciferase biochemical (cell-free) qHTS assay (AID 1645842; active = well fitted curve in the direction sought with a large enough effect in the repeat runs; an effect the other way counts as inactive or inconclusive; also: potency is read from the fitted curve at half-maximal effect; nearly all actives have a fitted effect of over 55% in size)
Sequence of Cytochrome P450 2C9 (Homo sapiens) (P11712 whole entry, looked up): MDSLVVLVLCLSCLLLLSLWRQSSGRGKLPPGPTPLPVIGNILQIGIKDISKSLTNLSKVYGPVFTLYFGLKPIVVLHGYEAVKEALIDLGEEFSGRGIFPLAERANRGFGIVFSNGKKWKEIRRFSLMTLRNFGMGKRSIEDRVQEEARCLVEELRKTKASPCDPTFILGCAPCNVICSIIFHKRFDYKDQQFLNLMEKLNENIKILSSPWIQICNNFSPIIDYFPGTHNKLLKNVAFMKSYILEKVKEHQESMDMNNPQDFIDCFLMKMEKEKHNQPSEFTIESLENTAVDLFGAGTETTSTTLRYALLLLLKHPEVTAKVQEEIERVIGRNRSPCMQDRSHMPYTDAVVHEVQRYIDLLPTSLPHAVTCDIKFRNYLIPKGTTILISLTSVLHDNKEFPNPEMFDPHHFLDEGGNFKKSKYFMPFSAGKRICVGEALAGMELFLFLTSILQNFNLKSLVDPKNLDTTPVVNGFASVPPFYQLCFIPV
Summary of the method: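 Luminescence, after 20 min with luciferin detection reagent, reflected CYP2C9 turnover during a 1 h NADPH-driven reaction at 37C. Enzyme-substrate mix contained 0.4% bovine serum albumin and was preincubated with compound 10 min at room temperature.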

[7] = molecular target: N-terminal Xaa-Pro-Lys N-methyltransferase 1 (Homo sapiens) (UniProt Q9BV86); assay: Confirmatory qHTS for Inhibitors of N-terminal methyltransferase 1 (NTMT1): MTaseGlo Assay (AID 1645874); also: potency is read from the fitted curve at half-maximal effect; nearly all actives have a fitted effect of over 65% in size
Sequence of N-terminal Xaa-Pro-Lys N-methyltransferase 1 (Homo sapiens) (Q9BV86 whole entry, looked up): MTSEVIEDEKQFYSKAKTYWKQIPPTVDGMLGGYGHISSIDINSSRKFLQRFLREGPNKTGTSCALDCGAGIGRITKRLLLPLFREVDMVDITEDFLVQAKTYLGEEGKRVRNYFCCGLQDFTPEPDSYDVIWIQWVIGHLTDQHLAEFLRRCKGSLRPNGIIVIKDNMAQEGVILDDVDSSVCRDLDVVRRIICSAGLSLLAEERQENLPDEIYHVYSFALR
Summary of the method: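 NTMT1 (125 nM) preincubated 15 min with compound and 100 uM SAM, then 1 uM SPKRIA peptide added for 30 min at room temperature. SAH detected by MTase-Glo luminescence; normalized to no-enzyme and DMSO controls, fitted to 4-parameter Hill.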

[8] = Redox Reaction Profiling qHTS: Assay Interference Panel against the NCATS CANVASS Library (AID 1347401)
Summary of the method: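 Resazurin (5 uM) conversion to resorufin measured with 200 uM DTT in 50 mM HEPES pH 7.3, 50 mM NaCl. Compounds tested in 11-point qHTS series. Fluorescence (ex 525/em 598 nm) read before and after 15 min dark incubation.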

For `CC1(C)CC[C@]2(C(=O)O)CC[C@]3(C)C(=CCC4[C@@]5(C)C[C@@H](O)[C@H](O)[C@@](C)(CO)C5[C@H](O)C[C@]43C)[C@@H]2C1` (stereo partly drawn), which Potency [1] is on record?
The Potency was “inactive”.

What does the source list for `CC(=O)NC(Cc1c[nH]c2ccccc(=O)c12)C(=O)O` (stereo not drawn)?
Potency [2]: 44.7 µM (active); Potency [3]: inactive; Potency [4]: inactive

For `C[C@@H]1O[C@@H](O[C@@H]2\C=C/C=C\C=C/C=C\C[C@H](C)OC(=O)/C=C\[C@H]3O[C@@H]3C[C@H](O)C[C@]3(O)C[C@@H](O)[C@@H](C(=O)O)[C@H](C2)O3)[C@H](O)[C@H](N)[C@@H]1O`, which outcome [5] is on record?
The outcome was “inactive”.

What about the Potency [1] of the same compound?
Its Potency is “inactive”.

What about the Potency [3] of the same compound?
The Potency was “inactive”.

What about the Potency [4] of the same compound?
Its Potency is “inactive”.

For `CC1OC(OC2CCC3(C)C(CCC4(C)C3C=CC35OCC6(CCC(C)(C)CC63)CCC45C)C2(C)CO)C(OC2OC(CO)C(O)C(O)C2O)C(O)C1OC1OC(CO)C(O)C(O)C1O` (stereo not drawn), which Potency [1] is on record?
Its Potency is “inactive”.

Which results are given for `Cc1ncc(Cl)cc1NCc1ccc(C(=O)NC(CC2CCCC2)C(=O)NC2CC2)s1` (stereo not drawn)?
outcome [5]: inactive; Potency [1]: inactive; Potency [4]: 14.8 µM (active)

For `N#Cc1cccc(-c2c[nH]c3ncnc(N4CCOCC4)c23)c1`, which outcome [5] is on record?
Its outcome is “inactive”.

What about the Potency [1] of the same compound?
Its Potency is “inactive”.

And the Potency [6]?
The Potency was 2.39 µM (active).

And the Potency [7]?
Its Potency is 39.8 µM (active).

Which results are given for `CC(C)c1ccc2c(c1)CCC1[C@](C)(C(=O)O)CCC[C@]21C` (stereo partly drawn)?
outcome [8]: inactive; Potency [1]: inactive; Potency [3]: inactive; Potency [4]: inactive

Which Potency [1] does the source give for `C=CCC/C=C/C#CCCCCCCCC[C@H]1C(=O)O[C@H](C)[C@@H]1O` here?
Its Potency is “inactive”.

Which Potency [1] does the source give for `CC1CCCCCCCc2cc(O)cc(O)c2C(=O)O1` (stereo not drawn) here?
Its Potency is “inactive”.

Which Potency [1] does the source give for `C/C=C(\C)C(=O)OC1C(C)C2(O)C3C=C(C)C(=O)C3CC(CO)=CC2C2C(C)(C)C12OC(C)=O` (stereo not drawn) here?
The Potency was “inactive”.
